Compound activity (PubChem)
Shown are actives, neighbours in structure and some others; about 7.4% of the full set was active somewhere.
NPC1 prom act: activates the NPC1 promoter. Potency, µM (series often up to 9.22 µM), without a hit: at the highest dose activation, actives largely listed as activators. 320,000 tested, 2.4% active. Huh7 NPC1 promoter luciferase reporter, 24 h; note: % of control where 0% means no effect; nearly all actives have a fitted effect of over 60% in size
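Luciferase expression driven by the NPC1 promoter was measured in stably transfected Huh7 cells after a 24 h compound incubation, using a luciferase reagent and a luminescence read.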
ELG1 genotox: inducers of genotoxicity in HEK293T ELG1-luciferase cells; 330,000 tested, 1.3% active; Potency, µM (top dose mostly 46 µM), for the others: at the highest dose activity change, positive = activation, hits mostly activators; HEK293T ELG1-luciferase reporter, luminescence, 16 h; AID 504466; note: % of control where 0% means no effect; nearly all actives have a fitted effect of over 60% in size
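HEK293T cells expressing luciferase-tagged ELG1 were treated with compound or DMSO for 16 hr at 37°C. Luciferase activity was then read after 30 min with ONE-Glo at room temperature; rising signal flags genetic stress.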
SMN2 splice enh: increases expression of the SMN2 splice variant. HEK293 SMN2-luciferase splicing reporter, luminescence, 30-36 h. Potency, µM (titrated, usually from 46.1 µM), inactives show at the top dose activity change, positive = activation, actives largely listed as activators. 210,000 tested, 2.8% active; note: % of control where 0% means no effect; nearly all actives have a fitted effect of over 55% in size
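qHTS luciferase splicing reporter: luminescence rises when SMN2 exon 7 is included in transfected HEK293 cells. Compound exposure lasted 30-36 h at 37C, with 4.5 mM final sodium butyrate as control, followed by a ONE-Glo read.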
FLuc modulator: firefly luciferase modulation, counter-screen for miR-21 project; purified FLuc, Km substrates, luminescence inhibition; Potency, µM (titrated, usually from 57.5 µM), without a hit: at the top dose activity change, negative = inhibition, usual class: inhibitors; 360,000 tested, 6.9% active;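 note: plate controls were vehicle for no effect and reference inhibitor for full effect; nearly all actives have a fitted effect of over 55% in size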
Target sequence (P08659 whole entry, looked up): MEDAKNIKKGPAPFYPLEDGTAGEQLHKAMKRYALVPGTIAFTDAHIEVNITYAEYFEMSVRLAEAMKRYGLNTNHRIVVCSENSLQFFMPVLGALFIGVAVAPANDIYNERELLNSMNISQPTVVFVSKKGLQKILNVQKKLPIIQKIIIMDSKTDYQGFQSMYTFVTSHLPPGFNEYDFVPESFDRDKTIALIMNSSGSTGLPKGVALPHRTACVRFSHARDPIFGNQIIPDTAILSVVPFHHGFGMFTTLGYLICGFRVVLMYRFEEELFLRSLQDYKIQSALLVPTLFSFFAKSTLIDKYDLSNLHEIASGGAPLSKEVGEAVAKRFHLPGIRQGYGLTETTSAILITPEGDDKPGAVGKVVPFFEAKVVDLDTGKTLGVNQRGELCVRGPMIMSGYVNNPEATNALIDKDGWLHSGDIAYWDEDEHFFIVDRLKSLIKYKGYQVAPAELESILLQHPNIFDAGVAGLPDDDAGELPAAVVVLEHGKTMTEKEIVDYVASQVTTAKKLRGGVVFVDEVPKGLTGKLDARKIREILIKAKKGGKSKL
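Biochemical qHTS of compounds, final roughly 60 µM downward over six points, against 10 nM purified firefly luciferase using Km concentrations of substrates (10 uM D-luciferin, 10 uM ATP) in Tris acetate pH 7.5 buffer; luminescence output.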
Rab9 promoter act: activates the Rab9 promoter; Huh7 Rab9 promoter-luciferase reporter, luminescence, 24 h; Potency, µM (doses to about 9.22 µM), for the others: at the highest dose activation, negative = inhibition, actives largely listed as activators; 320,000 tested, 2.8% active; AID 485297; note: % of control where 0% means no effect; nearly all actives have a fitted effect of over 60% in size
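Huh7 cells stably carrying Rab9 promoter–luciferase reporter, plated 1500 cells/well, compound added after 2 h and incubated 24 h at 37 °C; luciferase luminescence then read after 10 min with detection reagent.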
An asterisk follows results filed as active; ? = inconclusive; . = no result shown; [ ] = dose if it differs, or a comment. Calls come from the whole dose curve; as a rule, active = well fitted curve in the direction sought with a large enough effect; inconclusive = small, poorly fitted or top-dose-only effect, or another doubt; inactive = no such curve, though single readings can be large; an effect the other way counts as inactive or inconclusive. Potency is the fitted concentration of half-maximal effect.

SMILES	NPC1 prom act	ELG1 genotox	SMN2 splice enh	FLuc modulator	Rab9 promoter act
Cc1ccc2[nH]c(O)c(N=NC(N)=S)c2c1	-4%	5%	.	2%	1%
Cc1ccc(OCCSc2nc(N)cc(N)n2)cc1	3.2µM*	?	.	24µM*	1.8µM*
COc1ccc(OC)c(NC(=O)Cn2nc3c(cc2=O)CCCC3)c1	.	.	-6%	-8%	.
COc1ccc(OC)c(NC(=O)CSc2ccc(-c3ccco3)nn2)c1	-1%	-1%	.	?	2%
O=C(O)c1cc2c(s1)-c1ccccc1CC2	2%	2%	-13%[1.84 µM]	-16%	8%
CC(C)C(OC(=O)c1cccs1)C(=O)NCc1ccccc1 (stereo not given)	0%	5%	4%	1%	9%
O=C(Nc1ccc(OC(F)F)c(Cl)c1)c1cccc(OC(F)F)c1	12%	-8%	-1%	19µM*	20%
CN1C(=O)C(Cc2c[nH]c3ccccc23)NC1=S (stereo not given)	.	.	13µM*	.	.
N/C(=N\O)c1ccc(N2CCN(c3ncccc3C(F)(F)F)CC2)nc1	2.2µM*	?	.	12µM*	2.5µM*
CCCCN(C(=O)c1cccc(S(=O)(=O)N2CCN(C)CC2)c1)c1c(N)n(CCC)c(=O)[nH]c1=O	-6%	2%	.	-1%	-4%
CC(=O)Nc1ccc(C2CC(c3ccc(Cl)cc3)=NN2c2ccccc2)cc1 (stereo not given)	11%	8%	.	17µM*	17%
CCOC(=O)C1CCCN(C(=O)c2cc(-c3ccncc3)nc3ccccc23)C1 (stereo not given)	-2%	-3%	.	-7%	-4%
CC(=O)Nc1ccc(NC(=O)C2CCN(c3c(NC(C)=O)c(C)nn3-c3ccccc3)CC2)cc1	.	.	.	2%	.
CC(C)=C(NC(=O)c1ccccc1)C(=O)Nc1ccc(C(=O)O)cc1	0%	-2%	.	3%	-3%
CCOc1ccccc1C(=O)Nc1ccc(S(=O)(=O)Nc2nccc(C)n2)cc1	0%	5%	.	0%	-7%
O=C(CSc1nnc(-c2ccncc2)o1)N1CCCC1	2%	2%	-1%	3%	24%
Cn1c(CNC(=O)OC(C)(C)C)nnc1SCC(=O)N1CCOCC1	1%	-1%	.	-2%	-3%
Cc1ccc(NC(=O)/C=C/C(=O)O)c([N+](=O)[O-])c1	-2%	-1%	-10%	-8%	-4%
C=CCn1c2ccccc2c(=O)c2cc(C#Cc3ccccn3)ccc21	4µM*	3%	.	7.6µM*	-4%
c1cncc(CSc2ccc(-c3cccs3)nn2)c1	?	15%	15%	17µM*	3.5µM*
CC(=O)n1cc(/C=N/NC(=O)c2ccc([N+](=O)[O-])cc2)c2ccccc21	6%	3%	.	6.7µM*	11%
Nc1ccc(-c2nc3cc(N)ccc3s2)cc1	0.5µM*	2.9µM*	.	0.67µM*	0.71µM*
O=C(CN1C(=O)C2CC=CCC2C1=O)NC1CCCc2ccccc21 (stereo not given)	-1%	-1%	24%	0%	-12%
Cc1nnc(SC(C)C)n(N)c1=O	-17%	-17%	3%	-1%	10%
O=C(N/N=C/c1ccc(Br)cc1)c1ccc(Br)o1	?	?	11µM*	4.3µM*	3.2µM*
SMILES	NPC1 prom act	ELG1 genotox	SMN2 splice enh	FLuc modulator	Rab9 promoter act
O=C(Cc1ccccc1)N(Cc1cccnc1)c1nc2c(F)cccc2s1	.	.	.	-9%	.
Cc1cc(C(=O)CN2C(=O)C(=O)N(Cc3ccccc3)C2=O)c(C)n1-c1ccccc1F	0%	2%	-1%	19µM*	-3%
COC(=O)Cn1c2nc3ccccc3nc2c2cccc(C)c21	0%	-3%	.	-3%	-4%
COc1cccc(C(=O)Nc2cc(NC(=O)c3cccs3)ccc2C)c1	4%	-14%	.	12µM*	2%
C=CCn1c(C)cc(-c2csc(NCC)n2)c1C	23%	-8%	.	15µM*	-4%
O=C(NNc1c2ccccc2nc2ccccc12)c1cccc(O)c1	0%	-7%	-34%	24µM*	-1%
Nc1ccc(-c2nc3ccc(-c4nc5ccc(N)cc5[nH]4)cc3[nH]2)cc1	-5%[46.1 µM]	.	?	.	10%[46.1 µM]
Cc1ccccc1Cn1nnc(C(=O)Nc2ccc3c(c2)OCCO3)c1N	2.8µM*	18%	.	3µM*	1.8µM*
Cc1ccc(OCC(=O)Nc2ccccc2C(N)=O)cc1	2.5µM*	?	.	8.5µM*	2.8µM*
CCOC(CNC(=O)Cc1c(C)nc2c(-c3ccccc3)c(C)nn2c1C)OCC	-1%	-4%	-68%	-14%	2%
Cc1ccnc(NC(=O)/C=C/c2ccccc2Cl)c1	0.71µM*	?	1.3µM*	0.6µM*	1.1µM*
N/C(=N\OC(=O)COc1ccc2ccccc2c1Br)c1cccnc1	1%	11%	-2%	19µM*	-2%
Oc1ccc(Br)cc1Cn1nnc2ccccc21	-1%	-1%	.	4%	2%
CCOC(=O)CC1(NC(=O)C2CCC(=O)N(CCc3ccccc3)C2)CCCCC1 (stereo not given)	1%	1%	.	-14%	16%
CCOC(=O)c1[nH]c(COC(=O)C2CC(=O)N(Cc3ccccc3)C2)c(C(=O)OCC)c1C (stereo not given)	-2%	9%	.	0%	2%
Cc1ccc(C(=O)/C=C/Nc2ccccc2C(N)=O)cc1	0.63µM*	6.5µM*	0.71µM*	0.13µM*	0.32µM*
COc1ccc(/C=C2\CC/C(=C\c3ccc(OC)c(OC)c3)C2=O)cc1OC	1%	12%	4%	1.2µM*	-6%
COc1ccc(C(=O)Nc2cccc3cccnc23)cc1OC	15%	1%	-14%	21µM*	-6%
COc1ccccc1C(CNC(=O)c1oc2ccccc2c1C)N1CCCC1 (stereo not given)	1%	-2%	.	24µM*	-6%
COc1ccc(-n2c(C)cc(C(=O)CN3C(=O)c4ccccc4C3=O)c2C)cc1	14%	2%	10%	15µM*	24%
CCOC(=O)C1CCN(C(=O)c2cc3cc4ccc(C)cc4nc3o2)CC1	0.89µM*	?	.	?	0.45µM*
CCOC(=O)c1nnc(-c2ccccc2)o1	2%	0%	-8%	-5%	1%
CCCCOc1ccc(C(=O)N(C)CC(=O)Nc2ccc(C)cc2)cc1	2%	-3%	.	2%	0%
CCOC(=O)c1cnn(-c2ccc(C(=O)Nc3cc(OC)c(OC)c(OC)c3)cc2)c1N	.	.	.	3%	.
Cc1cc(C(=O)COC(=O)c2ccc(Br)o2)c(C)n1C	-3%	?	1%	8.5µM*	26%
Cc1cccc2sc(NNC(=O)c3ccc4c(c3)OCCO4)nc12	5%	-2%	0%	?	6%
CCOc1ccc(C(=O)Nc2ccc(N3CCN(C)CC3)cc2)cc1	15%	9%	.	12µM*	15%
O=S(=O)(c1ccccc1)[C@@]1(c2ccc(Br)cc2)C[C@@H]2ON=C(c3ccccc3)[C@@H]2C1	-6%	-3%	.	11%	0%
